Screens (PubChem)
The list is not random: actives were taken first. Their share in the collection is about 2.3%.
Mcl1-Bid inh: disrupts binding of human Mcl-1 to Bid peptide | Q07820 | TR-FRET Mcl-1/Bid-Dy647 peptide binding, 1536-well | inhibition, % at 21.7 µM | hit rate 0.97% among 220,000 | AID 1021;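 active means compounds that cut the binding signal by more than half at the single screening dose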;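 further: His-tagged Mcl-1 with europium anti-His antibody binding Bid BH3 peptide; 0% = Mcl-1 plus peptide wells and 100% = peptide-only wells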
MCL1-BIM inh: inhibitors of human MCL1 binding to BIM-BH3 peptide; Q07820; GST-MCL1 / FITC-Bim-BH3 fluorescence polarization; inhibition, % at 10.9 µM; hit rate 0.68% among 320,000;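 active means inhibition above the mean inhibition of all tested compounds plus 3 SD, set per campaign, cut at about 40% in these data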;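 further: 0% = DMSO wells and 100% = unlabeled Bim-BH3 peptide control; higher means more loss of mP so more displacement of Bim peptide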
Mcl-1 Bim block: human Bim-Mcl-1 interaction inhibition. inhibition, % at 10 µM. hit rate 0.1% among 190,000. Bead-based flow cytometry, Bim peptide-Mcl-1 binding. Q07820; in the data active means inhibition above about 40%;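 further: 0% = no compound tracer wells and 100% = peptide blocker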
GLD-1 RNA inh: GLD-1-TGE RNA interaction inhibition (C. elegans). hit rate 0.44% among 320,000. purified GLD-1 + fluorescein TGE RNA, fluorescence polarization. Q17339. inhibition, % at 5.96 µM;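 active means percent inhibition above a per-plate cutoff, the plate mean of test compounds plus 3 SD, cut at about 30% in these data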;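 further: 0% = DMSO wells with GLD-1 and probe and 100% = wells lacking GLD-1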
Target sequence (Q17339 whole entry, looked up): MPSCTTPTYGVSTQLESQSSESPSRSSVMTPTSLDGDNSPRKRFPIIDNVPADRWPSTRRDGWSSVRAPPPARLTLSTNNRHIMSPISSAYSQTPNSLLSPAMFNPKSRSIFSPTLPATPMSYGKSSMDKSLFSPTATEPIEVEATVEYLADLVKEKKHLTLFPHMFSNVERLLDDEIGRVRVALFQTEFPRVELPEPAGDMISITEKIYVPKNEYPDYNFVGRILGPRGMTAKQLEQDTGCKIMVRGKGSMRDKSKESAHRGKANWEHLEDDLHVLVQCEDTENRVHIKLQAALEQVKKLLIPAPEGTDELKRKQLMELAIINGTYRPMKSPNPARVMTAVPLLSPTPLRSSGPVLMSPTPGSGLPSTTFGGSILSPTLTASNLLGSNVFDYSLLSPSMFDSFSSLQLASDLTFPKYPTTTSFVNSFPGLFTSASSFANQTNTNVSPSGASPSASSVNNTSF
Bcl-xL primary: Bcl-xL (human) inhibition; Q07817; GST-Bcl-xL / FITC-Bim BH3 peptide fluorescence polarization; inhibition, % at 10.9 µM; hit rate 0.7% among 320,000;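 active means inhibition above the mean of all tested compounds plus 3 SD, cutoff set per campaign, cut at about 30% in these data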;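 further: 0% = DMSO wells and 100% = unlabeled Bim-BH3 peptide competitor; inhibitors lower millipolarization by displacing the labeled peptide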
Target sequence (Q07817 whole entry, looked up): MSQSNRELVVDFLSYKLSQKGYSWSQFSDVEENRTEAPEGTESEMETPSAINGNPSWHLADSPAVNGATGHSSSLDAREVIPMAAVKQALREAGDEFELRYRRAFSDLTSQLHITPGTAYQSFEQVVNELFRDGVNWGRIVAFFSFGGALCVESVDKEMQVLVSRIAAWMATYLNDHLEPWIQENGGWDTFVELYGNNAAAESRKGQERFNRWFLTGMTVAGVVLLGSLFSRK
Mcl1-Noxa inh: Mcl-1/Noxa interaction inhibition | Q07820 | TR-FRET Mcl-1/Noxa peptide binding, 2 h | inhibition, % at 21.7 µM | hit rate 1.5% among 220,000 | AID 1022;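 active means compounds that cut the protein-peptide binding signal by more than 50% relative to plate controls in a single-dose test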;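 further: His-tagged Mcl-1 with rhodamine Noxa BH3 peptide and terbium anti-His antibody; 0% = Mcl-1 plus Noxa peptide wells and 100% = peptide-only wells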
The depositor's hits bear a star; . = no result given.

SMILES | Mcl1-Bid inh | MCL1-BIM inh | Mcl-1 Bim block | GLD-1 RNA inh | Bcl-xL primary | Mcl1-Noxa inh
CCc1cc(=O)[nH]c(SCc2ccc(C)cc2)n1 | -0.6 | -0.4 | 0.0 | 2.3 | 0.7 | 9.8
CCc1ccccc1NS(=O)(=O)c1ccc2[nH]cc(C(=O)NCC3CCCO3)c(=O)c2c1 (stereo not drawn) | 59.4* | 7.2 | -2.0 | -1.3 | 8.2 | 72.2*
O=C(c1ccc(Br)cc1)N1CCN(Cc2ccccc2)CC1 | . | 0.7 | . | -1.6 | 4.3 | .
O=C(CCCN1C(=O)c2ccccc2C1=O)NCCCn1ccnc1 | 82.2* | 2.7 | -1.0 | -0.5 | 10.2 | 19.2
CCCC1Oc2ccccc2C(=O)N(CC(=O)c2ccc3c(c2)OCCO3)C1=O (stereo not drawn) | . | -5.6 | . | 3.2 | 2.2 | .
CCCCCCCCCCCCCCCCn1cc[n+](CC(C)=O)c1 | 59.0* | . | -1.0 | . | . | 42.5
COc1ccc(-n2c(Cc3cccn3C)nnc2SCC(=O)NCc2ccc(F)cc2)cc1 | -24.3 | -2.4 | -5.0 | -5.2 | -1.3 | -23.6
Cc1cnc(C(=O)NC(Cc2ccccc2)c2ccccc2)cn1 (stereo not drawn) | . | 4.6 | . | 0.9 | 5.5 | .
COc1ccc(NC(=O)c2ccccc2NC(=O)COc2ccccc2)cc1 | 53.5* | 1.0 | 4.0 | 0.4 | 0.4 | -69.6
CCOc1ccccc1Nc1nnc(Cc2ccccc2Cl)c(=O)[nH]1 | 52.5* | 12.7 | -8.0 | 0.6 | 7.1 | 24.6
C=C(C)CNC(=S)N/N=C/c1ccc(NC(C)=O)cc1 | -18.7 | 2.0 | -1.0 | -4.9 | 2.7 | 8.0
O=C(Nc1nc(-c2ccco2)cs1)c1ccccc1 | 5.1 | -2.8 | -1.0 | -6.0 | 1.6 | 53.9*
CC(=O)Nc1ccc(C(=O)Nc2nc(-c3ccccn3)cs2)cc1 | -30.2 | 0.7 | -2.0 | -0.1 | -1.0 | 69.7*
CC(=O)OCCNc1cc(Sc2nc3ccccc3[nH]2)c2nonc2c1[N+](=O)[O-] | -106.3 | 4.7 | -6.0 | 6.1 | 13.9 | 61.0*
COc1ccc2c(c1OC)C(=O)N1C(C(=O)O)Cc3c([nH]c4ccccc34)C21 (stereo not drawn) | -2.4 | 47.4* | -2.0 | 21.1 | 48.2* | 7.0
CC1(C)N([O-])c2cc([N+](=O)[O-])ccc2[N+]1=O | -64.8 | 45.4* | . | 7.7 | 34.9* | 84.6*
O=C1CCCC(=O)N1c1ccc(O)cc1 | -23.9 | 2.7 | -2.0 | -3.1 | 4.8 | 2.1
O=C(N/N=C/c1ccc(O)c(O)c1)c1cccc(S(=O)(=O)N2CCCCC2)c1 | -21.0 | 18.5 | 0.0 | -3.8 | 6.2 | 55.5*
CCOc1cc(N2CCOCC2)c(OCC)cc1NC(=O)CN1CCc2ccccc2C1 | 92.8* | 5.3 | 0.0 | 5.0 | 5.3 | 18.2
N#CCSc1ccccc1NC(=O)COc1ccc(-c2nnco2)cc1 | . | -19.6 | . | -24.5 | 1.5 | .
CC1(NC(=O)NCc2ccccc2)CCS(=O)(=O)C1 (stereo not drawn) | -18.8 | 7.8 | 6.0 | -0.8 | -0.7 | -8.3
COC(=O)CCCC[C@@H]1SC[C@@H](NC(=O)OC)[C@@H]1NC(=O)OC | -24.2 | -3.4 | -2.0 | 8.0 | 2.9 | -5.5
CC(C)Oc1ccc(C2CC(=O)N(C)C2=O)cc1 (stereo not drawn) | . | 9.0 | . | -3.1 | 4.8 | .
COC(=O)c1cccc(NC(=O)COC(=O)CSc2nc(C)cc(C)n2)c1 | -22.9 | 6.8 | 0.0 | 4.5 | 135.2* | 2.2
CCCn1c(SC(C)C(=O)NCC2CCCO2)nc2sc3c(c2c1=O)CCC3 (stereo not drawn) | . | 2.2 | . | 2.6 | 3.7 | .
SMILES | Mcl1-Bid inh | MCL1-BIM inh | Mcl-1 Bim block | GLD-1 RNA inh | Bcl-xL primary | Mcl1-Noxa inh
Clc1ccc(Cn2cnc3ccccc32)cc1 | -12.0 | -1.2 | 1.0 | -2.3 | 5.0 | -2.0
Cn1c(=O)[nH]c(=O)c2c1nc(N/N=C/c1ccncc1)n2Cc1ccc(Cl)cc1 | -34.3 | 1.6 | . | -2.6 | 4.7 | 17.8
Cc1cc(C)n(-c2nc3ccccc3s2)n1 | -19.9 | 2.0 | -1.0 | 2.5 | 4.9 | -2.5
C=CCn1c(C)cc(C(=O)Cn2ncc(Cl)c(Cl)c2=O)c1C | -75.9 | 25.9 | -5.0 | 0.8 | 1.9 | 86.3*
CC(C)(C)NC(=O)c1sccc1C(=O)O | 90.3* | -0.2 | 0.0 | -5.6 | 5.0 | 54.2*
O=C1C(Cc2ccccc2)Nc2ncnc(N3CCCCC3)c2N1Cc1ccccc1 (stereo not drawn) | . | . | . | -5.2 | . | .
COc1ccc(OC)c(/C=N/N(C)c2ccccc2)c1 | -25.2 | -5.5 | 1.0 | 10.3 | 0.1 | 18.3
Oc1[nH]c2ccccc2c1/C=N/N1CCCCC1 | 93.3* | 0.2 | 0.0 | 1.8 | 2.0 | -5.8
NS(=O)(=O)c1ccc(CCNC(=O)CSc2ccsc2[N+](=O)[O-])cc1 | -34.8 | 12.9 | 5.0 | 2.9 | 15.7 | 53.0*
O=C(NC1CCN(C(=O)NCc2ccccc2)CC1)c1cccc(F)c1 | . | 0.2 | . | -6.0 | -2.0 | .
COc1cc(C(=O)NC2(C(F)(F)F)NC(=O)N(CCCc3ccccc3)C2=O)cc(OC)c1OC (stereo not drawn) | 63.8* | 3.1 | -2.0 | 6.9 | -0.1 | -2.7
CCOc1cc(/C=C2/NC(=O)N(CC(=O)Nc3cccc(C)c3)C2=O)ccc1OCC(N)=O | 3.2 | -4.4 | 1.0 | 5.8 | 1.6 | 59.3*
CCOc1ccc(N2C(=O)CC(/C=C3/N(C)c4ccccc4C3(C)C)C2=O)cc1 (stereo not drawn) | -27.3 | -41.3 | -2.0 | -5.2 | -15.3 | 2.3
COc1ccc2oc(-c3ccc(NC(=O)c4ccc(N5CCOCC5)c([N+](=O)[O-])c4)cc3)nc2c1 | -11.2 | -2.0 | 6.0 | -3.4 | 2.4 | 54.9*
O=S(=O)(c1ccccc1F)N1CCN(Cc2nc3ccccc3[nH]2)CC1 | 79.2* | -8.8 | -2.0 | 5.0 | -0.8 | 20.0
CCOc1cc(N2CCOCC2)c(OCC)cc1NC(=O)c1cc(-c2ccco2)nc2ccccc12 | 78.4* | 14.2 | -3.0 | 0.0 | 7.4 | 49.4
O=C(OCc1nnc(-c2ccc(Br)cc2)o1)c1cncc(Br)c1 | -2.9 | -3.7 | -1.0 | 1.2 | -0.7 | 8.0
Cc1ccccc1CNC(=O)Nc1cccs1 | -23.8 | 16.9 | 0.0 | 0.7 | 8.6 | 51.5*
COc1cccc2cc(C(=O)Oc3ccc(NC(C)=O)cc3)c(=O)oc12 | 94.3* | 0.4 | 2.0 | 0.4 | 7.3 | -0.7
Cc1ccc(NC(=O)Nc2nnc(Cc3ccc([N+](=O)[O-])cc3)s2)cc1 | 51.4* | 0.9 | -5.0 | 0.4 | 9.3 | -7.8
CCNc1nc(NC(N)=S)nc(NC(C)(C)C)n1 | -61.5 | -9.2 | -2.0 | 10.4 | -11.1 | 10.6
COc1ccccc1Oc1ccc(N2CC(C(=O)OCC(=O)c3ccccc3)CC2=O)cc1 (stereo not drawn) | . | -1.0 | . | -9.4 | -5.0 | .
CN(C)S(=O)(=O)c1ccc(F)c(C(=O)Nc2ccccc2C(=O)NC2CC2)c1 | . | 0.5 | . | 0.2 | 1.1 | .
CC(C)Cn1c(N)c(C(=O)COC(=O)c2cc(-c3ccco3)nc3ccccc23)c(=O)n(C)c1=O | 22.0 | 27.4 | 1.0 | 3.1 | 18.4 | 97.0*
O=C(NCC(=O)N(CC1CCCO1)C(C(=O)NC1CCCCC1)c1cccnc1)c1cccs1 (stereo not drawn) | -5.4 | 2.2 | -22.0 | 3.4 | 1.8 | -0.9
